SMN2 splice enh = qHTS Assay for Enhancers of SMN2 Splice Variant Expression. AID 1458, 2008. 2.8% of 210,000 active. HEK293 SMN2-luciferase splicing reporter, luminescence, 30-36 h. Potency, µM (titrated, usually from 46.1 µM), actives largely listed as activators; further: nearly all actives have a fitted effect of over 55% in size
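qHTS luciferase splicing reporter: luminescence rises when SMN2 exon 7 is included in transfected HEK293 cells. Compound exposure lasted 30-36 h at 37C, with 4.5 mM final sodium butyrate as control, followed by a ONE-Glo read.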
Luc counter = Counterscreen for Luciferase (Kinase-Glo TM) Inhibition. Potency, µM (series often up to 38.3 µM), usual class: inhibitors. Kinase-Glo luciferase, ATP luminescence, 8 min. 0.28% of 200,000 active. Luciferin 4-monooxygenase (Photuris pensylvanica), Q27757; further: nearly all actives have a fitted effect of over 60% in size
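Substrate mix (final 50 mM imidazole pH 7.2, 50 mM KCl, 7 mM MgCl2, 10 uM ATP, 0.01% Tween 20, 0.05% BSA) plus pin-tool compound, then Kinase-Glo detection mix; 8 min ambient, luminescence read.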
FLuc modulator = qHTS profiling assay for firefly luciferase inhibitor/activator using purifed enzyme and Km concentrations of substrates (counterscreen for miR-21 project); Potency, µM (titrated, usually from 57.5 µM), usual class: inhibitors; purified FLuc, Km substrates, luminescence inhibition; Luciferin 4-monooxygenase (Photinus pyralis), P08659; 6.9% of 360,000 active; further: nearly all actives have a fitted effect of over 55% in size
Target sequence (P08659 whole entry, looked up): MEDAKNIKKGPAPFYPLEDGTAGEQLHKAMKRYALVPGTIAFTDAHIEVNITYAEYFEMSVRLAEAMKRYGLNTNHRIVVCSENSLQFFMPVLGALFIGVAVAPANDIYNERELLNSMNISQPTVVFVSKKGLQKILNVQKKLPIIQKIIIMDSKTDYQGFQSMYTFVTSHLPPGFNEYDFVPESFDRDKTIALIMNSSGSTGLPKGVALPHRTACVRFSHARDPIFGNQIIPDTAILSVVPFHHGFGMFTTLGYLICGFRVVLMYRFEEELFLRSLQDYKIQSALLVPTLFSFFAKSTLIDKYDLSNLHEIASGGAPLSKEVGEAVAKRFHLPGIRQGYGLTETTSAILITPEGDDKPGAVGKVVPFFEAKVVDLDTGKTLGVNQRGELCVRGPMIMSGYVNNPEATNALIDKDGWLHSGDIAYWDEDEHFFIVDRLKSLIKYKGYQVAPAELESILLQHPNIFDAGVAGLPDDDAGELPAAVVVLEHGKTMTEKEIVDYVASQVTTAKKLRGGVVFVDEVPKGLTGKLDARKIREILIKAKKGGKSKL
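Biochemical qHTS of compounds, final roughly 60 µM downward over six points, against 10 nM purified firefly luciferase using Km concentrations of substrates (10 uM D-luciferin, 10 uM ATP) in Tris acetate pH 7.5 buffer; luminescence output.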
NPC1 promoter act = qHTS Assay for NPC1 Promoter Activators; AID 485313, 2010; Potency, µM (top dose mostly 9.22 µM), hits mostly activators; Huh7 NPC1 promoter luciferase reporter, 24 h; 2.4% of 320,000 active; further: nearly all actives have a fitted effect of over 60% in size
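NPC1 promoter–luciferase Huh7 cells; 24 h compound; luminescence.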
Rab9 promoter act = qHTS Assay for Rab9 Promoter Activators. Potency, µM (titrated, usually from 9.22 µM), actives largely listed as activators. Huh7 Rab9 promoter-luciferase reporter, luminescence, 24 h. AID 485297, 2010. 2.8% of 320,000 active; further: nearly all actives have a fitted effect of over 60% in size
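Huh7 cells stably carrying Rab9 promoter–luciferase reporter, plated 1500 cells/well, compound added after 2 h and incubated 24 h at 37 °C; luciferase luminescence then read after 10 min with detection reagent.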
ELG1 genotox = qHTS screen for small molecules that induce genotoxicity in human embryonic kidney (HEK293T) cells expressing luciferase-tagged ELG1; AID 504466, 2011; 1.3% of 330,000 active; HEK293T ELG1-luciferase reporter, luminescence, 16 h; Potency, µM (titrated, usually from 46 µM), usual class: activators; further: nearly all actives have a fitted effect of over 60% in size
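Screening used a luciferase reporter fused to human ELG1 in HEK293T cells. Luminescence was read on a CCD plate imager after 16 hr exposure and 30 min ONE-Glo incubation.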
Hits are given with their value; – = inactive; ? = inconclusive; · = no result shown. An excerpt weighted towards active compounds, which were near 7.5% of everything screened. The call rests on the fitted dose curve; in most records, active means well fitted curve in the direction sought with a large enough effect; inconclusive means small, poorly fitted or top-dose-only effect, or another doubt; inactive means no such curve, though single readings can be large; an effect the other way counts as inactive or inconclusive.

SMILES | SMN2 splice enh | Luc counter | FLuc modulator | NPC1 promoter act | Rab9 promoter act | ELG1 genotox
CC(=O)c1ccc(N=Nc2ccc(N)cc2)cc1 | · | · | 1.5µM | 0.4µM | 0.32µM | ?
C/C(N)=C(/C#N)C(=O)COC(=O)c1cc2c(s1)CCC(C)C2 (stereo not drawn) | – | – | 17µM | – | – | ?
COc1ccc(-c2nn(-c3ccccc3)cc2/C=C(\CC(=O)O)c2nc3ccccc3s2)cc1OC | – | – | 9.5µM | – | – | –
CCCCC1CCC(c2nc(-c3ccccn3)no2)CC1 (stereo not drawn) | 11µM | – | 2.7µM | ? | ? | ?
CCN(CC)CCCNC(=O)c1ccc(-n2c(=O)c(=O)[nH]c3ccccc32)cc1 | · | – | · | · | · | ·
COc1ccc2cc(-c3cn4c(n3)sc3cc(F)ccc34)c(=O)oc2c1 | · | · | 9.5µM | · | · | ·
Cc1ccc(C(=O)Nc2nnc(S(=O)(=O)N3CCOCC3)s2)cc1 | · | · | – | – | ? | –
COc1c(O)ccc(/C=N/NC(=O)c2ccc3c(c2)OCCO3)c1[N+](=O)[O-] | · | · | 2.7µM | ? | ? | ?
Cc1cccc(NC(=O)CSc2nccn2Cc2ccco2)c1 | · | · | 15µM | 3.2µM | 2.8µM | ?
NS(=O)(=O)c1cccc(NC(=O)/C=C/c2cccs2)c1 | ? | – | 7.6µM | ? | ? | –
COc1cc(/C=N/NC(=O)CCn2nnc3ccccc32)ccc1O | – | – | 15µM | – | – | –
Cc1ccc(NC(=S)N2CCCC(O)C2)cc1 (stereo not drawn) | ? | – | 16.9µM | – | – | ?
Cc1ccc2cc(C3CC(c4ccco4)=NN3S(=O)(=O)c3ccccc3)c(Cl)nc2c1 (stereo not drawn) | 31.6µM | – | – | – | – | –
Cc1ccccc1Nc1c(-c2ccco2)nc2c(C)cccn12 | 16µM | · | 13µM | · | · | ·
Cc1cc(C(=O)C(C)OC(=O)c2ccc(NC(=O)CC#N)cc2)c(C)n1-c1ccccc1 (stereo not drawn) | · | · | 17µM | – | – | –
Cc1ccc(-c2cc(NC(=O)CSc3n[nH]c(N)n3)n(-c3ccccc3)n2)cc1 | – | – | 19µM | – | – | –
COc1ccc(OC)c(NC(=O)c2cc3c(n(-c4ccc(Cl)cc4)c2=O)CC(C)(C)CC3=O)c1 | – | · | – | · | · | ·
O=[N+]([O-])c1ccccc1N/N=C/c1cc2ccccc2nc1Cl | – | – | ? | ? | ? | ?
O=C(CSc1ncccc1-c1nc2ccccc2[nH]1)NCc1ccco1 | – | – | 23.9µM | – | – | ?
CC(=O)Nc1nc(C)c(-c2csc(Nc3ccc(O)cc3)n2)s1 | – | – | ? | – | – | –
O=C(O)c1cc(N/N=C/c2ccncc2)ccc1Cl | · | · | 9.53µM | – | – | –
C/C(CC(=O)Nc1cc(C)ccn1)=N\NC(=O)c1cccc(C)c1O | · | · | ? | – | – | 5.8µM
Cc1cc(C)cc(NC(=O)C2CCCN(c3nnc(C)c4c(C)n(-c5ccccc5)nc34)C2)c1 (stereo not drawn) | · | · | – | · | · | ·
Nc1nc(-c2ccccn2)nc(N)c1Cc1c(F)cccc1Cl | – | – | 27µM | – | – | –
COc1ccccc1C(=O)Nc1ccc2c(c1)CCCN2C(=O)c1cccs1 | · | · | 16.9µM | – | – | –
SMILES | SMN2 splice enh | Luc counter | FLuc modulator | NPC1 promoter act | Rab9 promoter act | ELG1 genotox
Cc1cc(C(=O)CSc2ncccn2)c(C)n1Cc1ccco1 | 3.5µM | – | 3µM | 1µM | 0.56µM | ?
CC(/C=N/Nc1nc(C)cc(C)n1)=C\c1ccc(C(C)C)cc1 | – | – | 19µM | – | – | –
CSc1ccccc1C(=O)Nc1ccc2c(c1)OCCO2 | – | – | ? | · | · | ·
CC1CCN(c2ncnc3c2cnn3-c2ccccc2)CC1 | 13µM | – | 2.1µM | 0.89µM | 0.63µM | 1.5µM
CCOc1ccc(NC(=O)C2CCC(CNS(=O)(=O)c3ccc(Br)s3)CC2)cc1 (stereo not drawn) | – | · | – | · | · | ·
CCOC(=O)c1ccccc1NC(=O)c1ccc2c(=O)n3c(nc2c1)CCCCC3 | – | – | ? | – | – | –
CCn1c(CN2CCC(C)CC2)nc2cc(NC(=O)c3cccc([N+](=O)[O-])c3)ccc21 | · | · | – | · | · | ·
